Measurements published in PubChem BioAssay AID1159580 (chemical genetic matrix, 2015).
Screen size: about 5,500 compounds; about 2,000 (36%) were called active. Roughly 18% stayed inconclusive and do not appear here. Cut-off read from the data, not from the text of the source: active = normalized growth mostly below about 0.91 (no sharp cut-off); inconclusive = no clear call, values can overlap the other calls; inactive = mostly above about 0.92. The list shows a part of the results.

Experiment: chemical genetic growth profiling, strain panel (AID 1159580);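 note: tested at 20 µM; growth read once vehicle control cultures reached saturation at 30 °C; 1 = growth at the plate median or of vehicle wells; lower values mean less growth of the strain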
Settings: growth OD

Measured: normalized growth

COc1ccccc1N=C(N)SCc1ccccc1
inactive: S. cerevisiae deletion strains, locus YAL013W, strain DEP1, hits give low values 1.01 | S. cerevisiae deletion strains, locus YBR229C, strain ROT2, hits give low values 1.01 | S. cerevisiae deletion strains, locus YCL061C, strain MRC1, hits give low values 1.01 | S. cerevisiae deletion strains, locus YDL101C, strain DUN1, hits give low values 1 | S. cerevisiae deletion strains, locus YDR150W, strain NUM1, hits give low values 0.923 | S. cerevisiae deletion strains, locus YEL061C, strain CIN8, hits give low values 1 | S. cerevisiae deletion strains, locus YGR078C, strain PAC10, hits give low values 1.01 | S. cerevisiae deletion strains, locus YHR030C, strain SLT2, hits give low values 1.03 | S. cerevisiae deletion strains, locus YHR087W, strain rtc3, hits give low values 1.01 | S. cerevisiae deletion strains, locus YJL187C, strain SWE1, hits give low values 1.01 | S. cerevisiae deletion strains, locus YJR043C, strain POL32, hits give low values 1.01 | S. cerevisiae deletion strains, locus YJR075W, strain HOC1, hits give low values 1.01 | S. cerevisiae deletion strains, locus YKL190W, strain CNB1, hits give low values 1.01 | S. cerevisiae deletion strains, locus YLR039C, strain RIC1, hits give low values 1.02 | S. cerevisiae deletion strains, locus YLR058C, strain SHM2 (second series), hits give low values 1.01 | S. cerevisiae deletion strains, locus YLR085C, strain ARP6, hits give low values 1.03 | S. cerevisiae deletion strains, locus YLR262C, strain YPT6, hits give low values 0.999 | S. cerevisiae deletion strains, locus YML094W, strain GIM5, hits give low values 0.988 | S. cerevisiae deletion strains, locus YMR219W, strain ESC1, hits give low values 1.01 | S. cerevisiae deletion strains, locus YMR263W, strain SAP30, hits give low values 1.01 | S. cerevisiae deletion strains, locus YMR307W, strain GAS1, hits give low values 1.06 | S. cerevisiae deletion strains, locus YNL128W, strain TEP1, hits give low values 1.01 | S. cerevisiae deletion strains, locus YNL153C, strain GIM3, hits give low values 1 | S. cerevisiae deletion strains, locus YNL298W, strain CLA4 (second series), hits give low values 0.998 | S. cerevisiae deletion strains, locus YNL322C, strain KRE1, hits give low values 1.01 | S. cerevisiae deletion strains, locus YNR030W, strain Alg12, hits give low values 1.02 | S. cerevisiae deletion strains, locus YPL055C, strain LGE1, hits give low values 0.928 | S. cerevisiae deletion strains, locus YPL241C, strain CIN2, hits give low values 0.994 | S. cerevisiae deletion strains, locus YPR135W, strain CTF4, hits give low values 0.962 | S. cerevisiae strains, strain wild type, hits give low values 1.01
